Results with a measured potency or affinity are listed apart. Calls of active or inactive are those of the source.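 How the source made its calls: active means cytotoxic compounds whose fitted half-maximal concentration is at most twice the top valid tested dose; inconclusive means flat curve showing 30 to 70% signal loss, or poor fit; inactive means the rest.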

A short description of this assay: A549 cell cytotoxicity, dose response, cytotoxicity control, 24 h, CellTiter-Glo luminescence, cherry-picks (AID 1053115). The following applies: A549 viability, CellTiter-Glo ATP luminescence; series mostly up to 30 µM.
For `C[C@H](O)C#Cc1ccc2c(c1)O[C@H](CN(C)Cc1ccccc1)[C@@H](C)CN([C@@H](C)CO)S2(=O)=O`, the compound was called inactive.

Regarding `CCCNC(=O)C[C@H]1CC[C@@H]2[C@@H](COc3ccc(NC(=O)CCC)cc3C(=O)N2C)O1`, the result was inactive.

For `C[C@@H]1CN([C@H](C)CO)C(=O)c2cccc(NC(=O)Nc3ccc(F)cc3)c2O[C@@H]1CN(C)S(=O)(=O)c1ccc(Cl)cc1`, the call was inactive.

On to `COc1ccccc1CN1CC[C@H]2[C@H](CO)Nc3ccc(-c4ccc(C(=O)N(C)C)cc4)cc3[C@H]21`, for which the outcome was inactive. With `CO[C@H]1CN(C)C(=O)c2ccc(NC(=O)c3ccc(F)cc3)cc2OC[C@H](C)N(C(=O)c2ccc(F)cc2)C[C@@H]1C`, the compound was called inactive. The entry for `CN1c2ccc(C#Cc3cccnc3)cc2[C@@H]2[C@@H](CCN2C(=O)C2CCC2)[C@H]1CO` is “inactive”; for `CN1c2ccc(C#Cc3cccnc3)cc2[C@@H]2[C@@H](CCN2C(=O)C2CCCCC2)[C@H]1CO` it is “inactive”. Consider `COc1ccccc1CN1CC[C@@H]2[C@H]1c1cc(-c3ccc(C(=O)N(C)C)cc3)ccc1N[C@@H]2CO`, for which the compound was classed as inactive.

`CN1c2ccc(C#Cc3cccnc3)cc2[C@H]2[C@H](CCN2C(=O)C2CCCCC2)[C@@H]1CO`: the outcome was inactive. In the case of `C[C@H](O)C#Cc1ccc2c(c1)O[C@H](CN(C)Cc1ccc(-c3ccccc3)cc1)[C@H](C)CN([C@@H](C)CO)S2(=O)=O`, the compound was classed as inactive. `CN1c2ccc(C#Cc3cccnc3)cc2[C@@H]2[C@@H](CCN2C(=O)C2CCC2)[C@@H]1CO`: the compound was called inactive. With `C[C@H](O)C#Cc1ccc2c(c1)O[C@H](CN(C)Cc1ccccc1)[C@H](C)CN([C@@H](C)CO)S2(=O)=O`, the compound was called inactive. Under `C[C@@H]1CN([C@@H](C)CO)S(=O)(=O)c2ccc(C#C[C@@H](C)O)cc2O[C@@H]1CN(C)Cc1ccc(-c2ccccc2)cc1` stands “inactive”; under `CN1CCN(C(=O)c2cc3c(c(-c4cccc(C#CCC5CCCC5)c4)n2)[C@@H](CCO)N(S(=O)C(C)(C)C)C3)CC1` (some centres not stated), “inactive”. The entry for `C[C@H](O)C#Cc1ccc2c(c1)O[C@@H](CN(C)Cc1ccccc1)[C@@H](C)CN([C@H](C)CO)S2(=O)=O` is “inactive”.

Take `C[C@H](O)C#Cc1ccc2c(c1)O[C@H](CN(C)Cc1ccccc1)[C@@H](C)CN([C@H](C)CO)S2(=O)=O`: the call was inactive.

Regarding `CN(C)C(=O)c1ccc(-c2cccc(-c3nc(C(=O)NC4CCCC4)cc4c3[C@H](CCO)N([S@@](=O)C(C)(C)C)C4)c2)cc1`, the call was inactive. The entry for `OC[C@H]1Nc2ccc(-c3cccc(F)c3)cc2[C@@H]2[C@H]1CCN2Cc1ccc(F)cc1` is “inactive”. The entry for `C[C@@H](O)C#Cc1ccc2c(c1)O[C@@H](CN(C)Cc1cccnc1)[C@@H](C)CN([C@@H](C)CO)S2(=O)=O` is “inactive”; for `C[C@@H]1CN([C@@H](C)CO)C(=O)Cc2cc(NC(=O)C3CCCCC3)ccc2O[C@H]1CN(C)C(=O)Nc1ccccc1` it is “inactive”. The entry for `COc1ccccc1CN1CC[C@@H]2[C@@H](CO)Nc3ccc(-c4ccc(C(=O)N(C)C)cc4)cc3[C@@H]21` is “inactive”.

Regarding `N#Cc1ccc(-c2ccc3c(c2)[C@@H]2[C@@H](CCN2C(=O)C2CCCCC2)[C@@H](CO)N3)cc1`, the outcome was inactive.

The values above are taken from PubChem BioAssay AID1053115 (Broad Institute, 2014).
